Assay results from ChEMBL document CHEMBL4513216, “Probing the Open Global Health Chemical Diversity Library for Multistage-Active Starting Points for Next-Generation Antimalarials” (ACS Infect Dis, 2020).
Screen size: about 69,000 compounds; about 8,600 (12%) showed an effect of 50% or more. The sample as a whole holds a higher share of strong results than the screen did.

System: Plasmodium berghei
Test: Screen against P. berghei liver stage (PbLuc), transformed with Luciferase, at 10uM
Assay type: functional, HepG2
Conditions: tested at 10 uM

SMILES | INHIBITION [%]
Cc1oncc1C(=O)N1C[C@H]2CCCC(N(C)Cc3cccs3)[C@H]2C1 (stereo partly drawn) | 21.6
CCS(=O)(=O)N1CCCC(Cc2cnccn2)C1 (stereo not drawn) | 56
CC(C)CCN1CCN(C(=O)c2ccc(=O)[nH]n2)CC1 | 47
CCCc1noc(CN(C)Cc2ccc3c(c2)OCO3)n1 | 19.3
O=C(Cc1csc(-c2ccccc2F)n1)NCc1cccc(C(=O)O)c1 | 0.29
O=C(NC1CCC1)[C@@H]1C[C@@H]2CCN(Cc3cccs3)C[C@@H]2O1 | 50
O=C(CC(F)(F)F)N1C[C@H]2CCN[C@H]2C1 | 62.3
CN(C)C(=O)CN1CCCN(CC2CCOc3ccccc3C2)CC1 (stereo not drawn) | 75.2
O=C(c1ccncc1Cl)N1CCN(Cc2ccco2)C(CCO)C1 (stereo not drawn) | 16.2
Cn1cc(CC2CCN(C(=O)NCc3cccc(C(N)=O)c3)C2)cn1 (stereo not drawn) | -51.705
Cc1nc(CN2C[C@@H](NC(=O)C3CCC3)[C@H]3COC[C@H]32)cs1 | -10.5
Cc1nn(C)cc1C(C)Nc1ncc(C(N)=O)cc1Cl (stereo not drawn) | 71.1
CS(=O)(=O)N1CCc2[nH]nc(Cc3cccs3)c2C1 | 0.472
CNS(=O)(=O)Cc1ccc(CNC(=O)Nc2cn[nH]c2)cc1 | 27.9
COc1ccc(-n2cc3[nH][nH]c(=O)n3c2=O)cc1 | -3
COc1ccc(CCN2C(=O)O[C@@H]3CN(C)C[C@@H]32)cc1 | 51.2
Cc1nc(CN2CCN(c3ccc(SC(C)C)nn3)CC2)cs1 | -4.13
CCC1CN(CC(=O)NCCN2CCCCC2)c2ccccc2S1 (stereo not drawn) | 9.57
CC(C)N[C@@H]1CO[C@H](CNC(=O)Nc2ccccc2)[C@H]1O | 50.2
Cc1nccn1[C@@H]1CC[C@@H](NC(=O)CCOc2ccccc2)[C@H]1O | 21.7

SMILES | INHIBITION [%]
COCCN1CCC2(CCC1=O)CN(C1CCOCC1)CCN2C (stereo not drawn) | 17.8
Cc1ccc(S(=O)(=O)Nc2ccc(N3CCSCC3)c(C(=O)O)c2)s1 | 43.9
Cc1cnn(CC2CCCN2CCc2nc3ccccc3c(=O)[nH]2)c1 (stereo not drawn) | 61.3
CN1CC[C@H](N(Cc2ccccc2)CC2CC2)C[C@H](O)C1 | 23.7
CCc1cnc(NCCCOC2CCCC2)nc1 | -27
CCc1cnc(N2CC[C@H]3[C@@H]2CCC(=O)N3c2ccccc2)nc1 | 33.5
Cc1cc(C)c(CNC(=O)N(C)Cc2ccoc2)c(=O)[nH]1 | 26.5
CN1CC(=O)N(c2cccc(F)c2)CC12CCN(Cc1cccnc1)C2 (stereo not drawn) | 1.58
CCn1ncnc1CN1CCOC(Cc2cccc3ccccc23)C1 (stereo not drawn) | 44.3
CCNC(=O)CC1CC2(CCN(C(C)=O)CC2)c2cc(F)ccc21 (stereo not drawn) | 31.4
CCS(=O)(=O)CC(=O)NC(c1ccccc1)C1CCCCC1 (stereo not drawn) | -5.53
Cc1nc(N2CCN(C)CC2)ncc1C(=O)N1CCN(C)CC1 | 23
CCOC(=O)Cn1c(=O)nc(N)c2c(-c3ccc(OC)cc3)csc21 | 18.3
CCOc1c(F)cccc1C(=O)N(C)CCn1cccn1 | -27.6
Cn1ccnc1C(NCc1ccccc1)c1ccc(F)cc1 (stereo not drawn) | 32.9
NC(=O)COc1ccc(CNCc2c(F)cccc2F)cc1 | 31.1
N#Cc1cccc(N2CCCC3(C2)CN(c2ncc(F)cn2)CCO3)n1 (stereo not drawn) | 8.31
O=C([C@H]1C[C@H]2OCC[C@H]2N(Cc2ccccc2F)C1)N1CCCCO1 | 59
Cn1ncc2c1CCCC2NCc1cccc2c1OCCCO2 (stereo not drawn) | 50.3
CCCc1nc(N(C)Cc2ccco2)c2c(n1)c(C)nn2CC | -6.42

SMILES | INHIBITION [%]
O=C(C1CCCO1)N1CCC(n2cc(-c3ccc(F)cc3)nn2)CC1 (stereo not drawn) | -10.9
O=C(CCn1c(C(F)F)cc2cccnc21)NC1CC1 | 22
Cc1noc([C@@H]2C[C@@H]3CCN(c4nnc(C)s4)C[C@H]3O2)n1 | -21.1
CC(=O)Nc1nc(C2CCN(C(=O)c3ccncc3)CC2)cs1 | -9.27
O=S(=O)(NCc1ccccc1)N1CCN(c2ncccn2)CC1 | 31
Cc1nc2cc(O)nn2c(C)c1CCC(=O)NCCc1ccccc1 | 22.3
CCCNC(=O)c1cccc(CNCc2csc(CC)n2)c1 | 12.3
CC(=O)N1CCN(c2cc(-n3cccc3)ncn2)CC1 | -12.1
Cc1cc(CN2CCN(C(=O)NCCc3csc(C)n3)CC2)on1 | -43.5
COc1ncccc1NC(=O)N(Cc1ccco1)C1CC1 | -18
COc1ccc(S(=O)(=O)N2CCN(C)c3ncccc3C2)cc1 | 42.1
Cc1ccccc1-c1noc(-c2ccc(N(C)C3CCOCC3)nc2)n1 | 83.2
CC(C)NC(=O)c1nc(Cn2c(C(F)(F)F)nc3ccccc32)no1 | 43.9
COCCN1CCC2(CC1)CCN(Cc1ccccn1)CC2 | -67.6
Cc1occc1C(=O)N1C[C@@H]2[C@@H](C1)OCC(=O)N2Cc1cccnc1 | -6.23
CCc1nc(C)c(CN2CCOC(Cc3cccc4ccccc34)C2)[nH]1 (stereo not drawn) | 18.6
O=C(NCC1(N2CCOCC2)CCSC1)Nc1ccncc1 (stereo not drawn) | 18.6
Cc1noc(C2CCCN(C(=O)c3cc(Cl)cn3C)C2)n1 (stereo not drawn) | 46.4
